Test results published in PubChem BioAssay AID686979 (National Center for Advancing Translational Sciences (NCATS), 2013).
Several values for one entry are separate records, joined by “and”; a condition that tells them apart may be missing. Identical values can stand only once. In all, about 420,000 compounds went through this assay and about 50,000 (12%) were called active. Another 26% or so got no clear call; they are omitted. This excerpt belongs to a sample that is enriched for actives. Values without a mark were called inactive. Calls come from the whole dose curve; as a rule, active = well fitted inhibition curve with a large enough effect; inconclusive = small, poorly fitted or top-dose-only effect; inactive = flat fitted curve, though single readings scatter.

Test: qHTS for Inhibitors of human tyrosyl-DNA phosphodiesterase 1 (TDP1): qHTS in cells in presence of CPT; note: nearly all actives have a fitted effect of over 55% in size
Conditions: chicken DT40 Tdp1-/-;hTDP1 cells + 20 nM CPT, ATP luminescence, 48 h; series mostly up to 46.2 µM; activity change, negative = growth inhibition: at the top concentration
Description: Human tyrosyl-DNA phosphodiesterase 1 (TDP1) is a novel repair gene, and we propose to use it as a new target for anticancer drug development. TDP1 is not an essential protein, but under treatment with topoisomerase I poison (camptothecin: CPT), TDP1 works as a critical factor for cell survival. To directly identify novel TDP1 inhibitors active in a cellular environment, we have knocked-out the Tdp1 gene in chicken DT40 cells (Tdp1-/-) and generated a complemented counterpart cells that contains a stable transfection of the human TDP1 gene (Tdp1-/-;hTDP1 cells). For the primary screen, Tdp1-/-;hTDP1 cells will be exposed to small molecules in the presence or absence of CPT, and their growth kinetics will be evaluated after 48 hours by measuring ATP activity. […] The hit compounds will then be evaluated in the presence or absence of CPT using Tdp1-/- cells. […] In tertiary assays, biochemical gel-based assays will be used to assess whether the hit compounds specifically target TDP1. To this end, we have screened this cell line against the MLSMR in two primary screens. In one screen we add CPT and in the other we screen in the absence of CPT; this AID represents the screen where CPT was present. NIH Chemical Genomics Center [NCGC] NIH Molecular Libraries Probe Centers Network [MLPCN] MLPCN Grant: MH095538 Assay Submitter (PI): Yves Pommier, NCI
DT40-hTDP1 cells with 20 nM Camptothecin (add 20 microL of 1 mM CPT stock in 1 L of cell culture medium) were dispensed at 400 cells/5microL/well in tissue culture treated 1536-well white wall/solid bottom assay plates (Greiner Bio-One North America, NC, U.S.A.) using a Multidrop Combi 8 channel dispenser (Thermo Fisher, Waltham, MA, USA). 23 nL compounds and controls were transferred using the pin tool (Kalypsys, San Diego, CA, USA) to the assay plates. The assay plates were then incubated at 37 masculineC for a minimum 48 hr. Three microL of Cell Titer Glo solution was added to the plates and incubated at RT in dark for 30 min. Luminescence was read using ViewLux (Perkin Elmer) with 1 sec exposure slow speed, high gain and 2x binning.
% is set by controls: 0 for no effect and ±100 for the full control effect; potency is the fitted concentration of half-maximal effect.

**Q.** With `COc1ccc(S(=O)(=O)NCC(c2ccc(N(C)C)cc2)N2CCCC2)cc1` (stereo not given) as the compound, how does the “activity change, negative = growth inhibition” value read?
**A.** -7.81%

**Q.** With `COc1ccc(OCCCCN2CCC(C)CC2)cc1` as the compound, how does the “activity change, negative = growth inhibition” value read?
**A.** -3.58%

**Q.** For `O=C(CN1C(=O)c2cccnc2Oc2ccc(Cl)cc21)NCCc1ccccc1`, which “activity change, negative = growth inhibition” value is on record?
**A.** -25.7%

**Q.** With `CCOc1ccc(CNCCSc2nnnn2C)cc1` as the compound, how does the “activity change, negative = growth inhibition” value read?
**A.** 4.21%

**Q.** With `COc1ccc(C(F)(F)F)cc1N/C=C\c1nnnn1-c1ccc(C)cc1` as the compound, how does the “activity change, negative = growth inhibition” value read?
**A.** -1.88%

**Q.** For `CCOC(=O)c1c(SCC(=O)Nc2cccc(C)c2C)nc(=O)[nH]c1C`, which “activity change, negative = growth inhibition” value is on record?
**A.** -25.5%

**Q.** Which Potency does the source give for `CCc1nn(CC(=O)Nc2cc(C)cc(C)c2)c(=O)c2cc3sccc3n12` here?
**A.** 4.11 µM (active)

**Q.** For `CSc1nc2ccccc2c(=O)n1Cc1ccc(F)cc1`, which “activity change, negative = growth inhibition” value is on record?
**A.** -1.98%

**Q.** Which “activity change, negative = growth inhibition” value does the source give for `O=C(NNC(=O)c1ccc(-c2ccccc2)cc1)Nc1ccccc1` here?
**A.** -6.03%

**Q.** For `O=C(CCNS(=O)(=O)c1ccccc1)NCCSc1ccc(Br)cc1`, which “activity change, negative = growth inhibition” value is on record?
**A.** -23%

**Q.** With `O=C(Nc1cc(Cl)cc(Cl)c1)c1ccc2c(c1)N(Cc1cccc(Cl)c1)C(=O)c1ccccc1S2=O` (stereo not given) as the compound, how does the Potency read?
**A.** 3.66 µM (active)

**Q.** Which “activity change, negative = growth inhibition” value does the source give for `Cc1ccccc1NC(=O)Cn1c(=O)n(CCCCC(=O)NCc2ccccc2Cl)c(=O)c2ccccc21` here?
**A.** -29.1%

**Q.** With `CCC(=O)OCc1c(C(F)(F)F)nn(C)c1Oc1cccc(C(F)(F)F)c1` as the compound, how does the “activity change, negative = growth inhibition” value read?
**A.** -24.2%

**Q.** With `Cc1noc(NS(=O)(=O)c2ccc(NC(=O)c3oc4ccc(F)cc4c3C)cc2)c1C` as the compound, how does the “activity change, negative = growth inhibition” value read?
**A.** -14.1%

**Q.** Which Potency does the source give for `CCN(CC)S(=O)(=O)c1ccc2[nH]cc(C(=O)NCCc3ccccc3)c(=O)c2c1` here?
**A.** 14.6 µM (active) and 23.1 µM (active)

**Q.** For `CN(Cc1ccccc1)C(=O)COc1ccccc1`, which “activity change, negative = growth inhibition” value is on record?
**A.** -19.8%

**Q.** With `Nc1nc2ncccn2c1-c1ccccc1` as the compound, how does the “activity change, negative = growth inhibition” value read?
**A.** 6.86%

**Q.** For `COc1cccc(CNC(=O)C(NS(=O)(=O)c2ccc3nc(C)sc3c2)C(C)C)c1` (stereo not given), which “activity change, negative = growth inhibition” value is on record?
**A.** 1.78%

**Q.** Which “activity change, negative = growth inhibition” value does the source give for `CC1CCCC(N2CCN(C(=O)c3ccc(F)cc3)CC2)C1` (stereo not given) here?
**A.** 3%

**Q.** Which “activity change, negative = growth inhibition” value does the source give for `CCCCn1c(=O)c2oc3ccccc3c2n(CC(=O)Nc2ccccc2OC)c1=O` here?
**A.** -0.588%

**Q.** For `COc1ccc(C2CC(=O)Nc3c2c(=O)nc2c(C)cccn32)cc1OC` (stereo not given), which “activity change, negative = growth inhibition” value is on record?
**A.** -19.8%

**Q.** For `O=C(COc1ccc(S(=O)(=O)N2CCOCC2)cc1Cl)N1CCOCC1`, which “activity change, negative = growth inhibition” value is on record?
**A.** 1.63%

**Q.** With `O=C(Cc1ccc([N+](=O)[O-])cc1)NCCc1ccc2c(c1)OCO2` as the compound, how does the “activity change, negative = growth inhibition” value read?
**A.** -24.6%

**Q.** For `Cc1ccc(C(=O)OCC(=O)NC2CCCCCCC2)cc1C`, which “activity change, negative = growth inhibition” value is on record?
**A.** -4.81%

**Q.** Which Potency does the source give for `COc1ccc(Nc2cc(C(=O)NCCCN(C)c3ccccc3)c3ccccc3n2)c(OC)c1` here?
**A.** 13 µM (active)

**Q.** For `CC(=O)Nc1cccc(-c2cc(NC=O)c3ncc(-c4ccc(F)c(Cl)c4)n3c2)c1`, which Potency is on record?
**A.** 23.1 µM (active)

**Q.** For `Cc1sc2ccccc2c1CNC[C@H]1O[C@@H](n2ccc(=O)[nH]c2=O)[C@H](O)[C@@H]1O`, which “activity change, negative = growth inhibition” value is on record?
**A.** 0.888%

**Q.** For `Cc1sc(NC(=O)C2=COCCO2)c(C#N)c1C`, which “activity change, negative = growth inhibition” value is on record?
**A.** -13.9%

**Q.** For `O=[N+]([O-])c1ccc(/C=C/c2ccc3cccnc3c2)cc1`, which Potency is on record?
**A.** 7.94 µM (active)

**Q.** With `O=C(c1cccs1)N(Cc1cc2ccccc2[nH]c1=O)CC1CCCO1` (stereo not given) as the compound, how does the “activity change, negative = growth inhibition” value read?
**A.** 12.6%

**Q.** Which “activity change, negative = growth inhibition” value does the source give for `COc1cccc(N(CC(=O)Nc2cccc(F)c2)S(C)(=O)=O)c1` here?
**A.** -23.4%

**Q.** Which “activity change, negative = growth inhibition” value does the source give for `O=C(Nn1cnnc1)c1cc(Cl)ccc1Cl` here?
**A.** -9.38%

**Q.** For `CC(=O)N1CCN(CC(C)(C)NS(=O)(=O)c2ccc(C)cc2)CC1`, which “activity change, negative = growth inhibition” value is on record?
**A.** -13.6%

**Q.** For `CCCCc1nn2c(=O)cc(COC(=O)c3ccc(NC(=O)c4ccccc4C)cc3)nc2s1`, which Potency is on record?
**A.** 20.6 µM (active)

**Q.** Which “activity change, negative = growth inhibition” value does the source give for `COc1ccccc1-c1noc(CSc2nc(C)cc(=O)[nH]2)n1` here?
**A.** 8.99%

**Q.** With `CCCCOC(=O)c1ccc(N2C(=O)CC(N3CCN(C/C=C/c4ccccc4)CC3)C2=O)cc1` (stereo not given) as the compound, how does the “activity change, negative = growth inhibition” value read?
**A.** -15.8%

**Q.** For `COc1ccc(CN2CCCC(C(=O)N3CCCCC3)C2)cc1` (stereo not given), which “activity change, negative = growth inhibition” value is on record?
**A.** 0.895%

**Q.** With `Cc1ccc(CSc2nnc(-c3cnccn3)n2C)cc1` as the compound, how does the “activity change, negative = growth inhibition” value read?
**A.** 3.5%

**Q.** For `CSCCNC(=O)c1ccc2nc(Cc3ccccc3F)oc2c1`, which “activity change, negative = growth inhibition” value is on record?
**A.** 1.45%

**Q.** With `COC(=O)C1=C(C)Nc2ncnn2C1c1ccco1` (stereo not given) as the compound, how does the “activity change, negative = growth inhibition” value read?
**A.** 4.8%

**Q.** Which Potency does the source give for `Brc1cccc[n+]1Cc1cccc(C[n+]2ccccc2Br)c1` here?
**A.** 12.6 µM (active)

**Q.** For `CCOCCc1nn2c(=O)cc(COC(=O)CNC(=O)c3ccc(C(C)(C)C)cc3)nc2s1`, which Potency is on record?
**A.** 16.4 µM (active)

**Q.** With `CN(Cc1ccccc1)C(=O)c1cccc(C(=O)N(C)Cc2ccccc2)c1` as the compound, how does the “activity change, negative = growth inhibition” value read?
**A.** -2.28%

**Q.** For `Cc1ccc(C(=O)NCC(=O)NC2CC2)cc1`, which “activity change, negative = growth inhibition” value is on record?
**A.** -25.1%

**Q.** Which “activity change, negative = growth inhibition” value does the source give for `COc1cc2[nH]c(=O)n(Cc3ccc(C(=O)NC4CCN(Cc5ccccc5)CC4)cc3)c(=O)c2cc1OC` here?
**A.** -25.7%
